# Test results published in PubChem BioAssay (EPA / NIEHS).
# Inconclusive results are not listed. Calls of active or inactive are those of the source. Rule for the calls: active = hit-call score of the fitted dose curve at least 0.9, where 1 is the maximum; inconclusive = response in the unintended direction; inactive = score below 0.9.
# Key:
# [1] = biological target: human Protein Tyrosine Phosphatase Non-receptor Type 9 (PTPN9), PTPN9 (gene 5780) (UniProt P43378); test: NVS_ENZ_hPTPN9: NovaScreen (NVS) Enzymatic Assay for human Protein Tyrosine Phosphatase Non-receptor Type 9 (PTPN9) (AID 2283209)
# Procedure: NVS_ENZ_hPTPN9 is a biochemical, single-readout assay that uses extracted gene-proteins from SF9 in a cell-free assay. Measurements were taken 1.33 hours after chemical dosing in a 384-well plate.NVS_ENZ_hPTPN9 is one of one assay component(s) measured or calculated from the NVS_ENZ_hPTPN9 assay. It is designed to make measurements of enzyme activity, a form of enzyme reporter, as detected with fluorescence intensity signals by Fluorescence and electrophoretic mobility shift technology.Data from the assay component NVS_ENZ_hPTPN9 was analyzed into 1 assay endpoint. This assay endpoint, NVS_ENZ_hPTPN9, was analyzed in the positive analysis fitting direction relative to DMSO as the negative control and baseline of activity. Using a type of enzyme reporter, loss-of-signal activity can be used to understand changes in the enzymatic activity as they relate to the gene PTPN9. Furthermore, this assay endpoint can be referred to as a primary readout, because this assay has produced multiple assay endpoints where this one serves a enzymatic activity function. To generalize the intended target to other relatable targets, this assay endpoint is annotated to the phosphatase intended target family, where the subfamily is non-receptor tyrosine phosphatase. […]
# [2] = biological target: human Protein Tyrosine Phosphatase Non-receptor Type 6 (PTPN6), PTPN6 (gene 5777) (UniProt P29350); test: NVS_ENZ_hPTPN6: NovaScreen (NVS) Enzymatic Assay for human Protein Tyrosine Phosphatase Non-receptor Type 6 (PTPN6) (AID 2283210)
# How it was run: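 Recombinant human PTPN6 from SF9 cells, enzyme activity followed by fluorescence after mobility-shift separation of substrate and product at 1.33 h. Chemicals first tested at a single 25 uM in duplicate, then confirmed across concentration series; loss of signal relative to DMSO.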
# [3] = biological target: human Protein Tyrosine Phosphatase Receptor Type B (PTPRB), PTPRB (gene 5787) (UniProt P23467); test: NVS_ENZ_hPTPRB: NovaScreen (NVS) Enzymatic Assay for human Protein Tyrosine Phosphatase Receptor Type B (PTPRB) (AID 2283211)
# Procedure: NVS_ENZ_hPTPRB is a biochemical, single-readout assay that uses extracted gene-proteins in a cell-free assay. Measurements were taken 1 hour after chemical dosing in a 384-well plate.NVS_ENZ_hPTPRB is one of one assay component(s) measured or calculated from the NVS_ENZ_hPTPRB assay. It is designed to make measurements of enzyme activity, a form of enzyme reporter, as detected with fluorescence intensity signals by Fluorescence and electrophoretic mobility shift technology.Data from the assay component NVS_ENZ_hPTPRB was analyzed into 1 assay endpoint. This assay endpoint, NVS_ENZ_hPTPRB, was analyzed in the positive analysis fitting direction relative to DMSO as the negative control and baseline of activity. Using a type of enzyme reporter, loss-of-signal activity can be used to understand changes in the enzymatic activity as they relate to the gene PTPRB. Furthermore, this assay endpoint can be referred to as a primary readout, because this assay has produced multiple assay endpoints where this one serves a enzymatic activity function. To generalize the intended target to other relatable targets, this assay endpoint is annotated to the phosphatase intended target family, where the subfamily is receptor tyrosine phosphatase. […]
# [4] = biological target: human Protein Tyrosine Phosphatase Receptor Type F (PTPRF), PTPRF (gene 5792) (UniProt P10586); test: NVS_ENZ_hPTPRF: NovaScreen (NVS) Enzymatic Assay for human Protein Tyrosine Phosphatase Receptor Type F (PTPRF) (AID 2283213)
# How it was run: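 Cell-free fluorescence enzyme assay with recombinant protein and substrate; product separated by electrophoretic mobility shift. Read 1 h after dosing, single 25 uM duplicate screen, then concentration-response up to 50 uM; loss of signal vs DMSO.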
# [5] = biological target: human Protein Tyrosine Phosphatase Receptor Type M (PTPRM), PTPRM (gene 5797) (UniProt P28827); test: NVS_ENZ_hPTPRM: NovaScreen (NVS) Enzymatic Assay for human Protein Tyrosine Phosphatase Receptor Type M (PTPRM) (AID 2283215)
# How it was run: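 Read-out is fluorescence after electrophoretic separation of substrate and product, taken 1.33 h post-dosing with recombinant enzyme. Compounds screened at 25 uM in duplicate, then concentration series for actives; activity as signal loss relative to DMSO.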
# [6] = biological target: human Sirtuin 2 (SIRT2), SIRT2 (gene 22933) (UniProt Q8IXJ6); test: NVS_ENZ_hSIRT2: NovaScreen (NVS) Enzymatic Assay for human Sirtuin 2 (SIRT2) (AID 2283217)
# How it was run: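 Single-point duplicate screen at 25 uM, then concentration-response (max 50 uM) for chemicals passing threshold. Enzyme activity of recombinant human SIRT2 measured after 1 hr by fluorescence with mobility-shift separation of product; DMSO baseline.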
# [7] = biological target: human Sirtuin 1 (SIRT1), SIRT1 (gene 23411) (UniProt Q96EB6); test: NVS_ENZ_hSIRT1: NovaScreen (NVS) Enzymatic Assay for human Sirtuin 1 (SIRT1) (AID 2283219)
# How it was run: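 Cell-free recombinant SIRT1 with a fluorescent substrate; substrate and product separated by electrophoretic mobility shift and read by fluorescence intensity, 1 h after dosing. Primary screen at 25 uM in duplicate; hits re-run in concentration-response up to 50 uM, relative to DMSO.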
# [8] = biological target: human Sirtuin 3 (SIRT3), SIRT3 (gene 23410) (UniProt Q9NTG7); test: NVS_ENZ_hSIRT3: NovaScreen (NVS) Enzymatic Assay for human Sirtuin 3 (SIRT3) (AID 2283222)
# How it was run: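 Cell-free enzyme assay with recombinant protein and fluorescent substrate, product separated by electrophoretic mobility shift; read 1 hour after dosing. Screened in duplicate at 25 uM, then singleton concentration-response up to 50 uM; loss of signal versus DMSO.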
# [9] = biological target: human SRC Proto-Oncogene, Non-receptor Tyrosine Kinase (SRC), SRC (gene 6714) (UniProt P12931); test: NVS_ENZ_hSRC: NovaScreen (NVS) Enzymatic Assay for human SRC Proto-Oncogene, Non-receptor Tyrosine Kinase (SRC) (AID 2283223)
# How it was run: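 Compounds passing 30% inhibition at 25 uM (duplicate) were titrated to a top concentration of 50 uM. Enzyme activity read by fluorescence with mobility-shift substrate/product separation after 1 h; DMSO baseline.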
# [10] = biological target: human Tropomyosin Receptor Kinase A (TRKA), NTRK1 (gene 4914) (UniProt P04629); test: NVS_ENZ_hTrkA: NovaScreen (NVS) Enzymatic Assay for human Tropomyosin Receptor Kinase A (TRKA) (AID 2283224)
# How it was run: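 Compounds were screened at 25 uM in duplicate, then concentration series to a 50 uM top for those meeting threshold (e.g. 30% inhibition). Enzyme was recombinant human TrkA, incubated 1 h. Product formation was quantified by fluorescence after mobility-shift separation.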
# Sequence of human Protein Tyrosine Phosphatase Non-receptor Type 9 (PTPN9), PTPN9 (gene 5780) (P43378 whole entry, looked up): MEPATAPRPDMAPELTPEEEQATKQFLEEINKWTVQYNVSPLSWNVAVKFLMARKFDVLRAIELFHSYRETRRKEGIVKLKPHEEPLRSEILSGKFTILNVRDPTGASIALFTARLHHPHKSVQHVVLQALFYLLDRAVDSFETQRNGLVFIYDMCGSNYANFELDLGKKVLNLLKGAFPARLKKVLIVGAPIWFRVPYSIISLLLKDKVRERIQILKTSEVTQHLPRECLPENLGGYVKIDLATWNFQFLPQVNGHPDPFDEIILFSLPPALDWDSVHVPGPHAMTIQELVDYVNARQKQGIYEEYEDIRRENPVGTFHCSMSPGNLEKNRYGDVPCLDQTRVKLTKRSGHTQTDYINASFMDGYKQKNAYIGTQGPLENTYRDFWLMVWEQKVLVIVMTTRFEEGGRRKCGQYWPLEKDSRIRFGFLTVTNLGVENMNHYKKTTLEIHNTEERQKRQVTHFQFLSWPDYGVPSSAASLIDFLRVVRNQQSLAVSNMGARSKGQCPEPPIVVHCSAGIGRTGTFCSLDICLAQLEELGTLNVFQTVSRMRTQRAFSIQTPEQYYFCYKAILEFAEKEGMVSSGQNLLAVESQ
# Sequence of human Tropomyosin Receptor Kinase A (TRKA), NTRK1 (gene 4914) (P04629 whole entry, looked up): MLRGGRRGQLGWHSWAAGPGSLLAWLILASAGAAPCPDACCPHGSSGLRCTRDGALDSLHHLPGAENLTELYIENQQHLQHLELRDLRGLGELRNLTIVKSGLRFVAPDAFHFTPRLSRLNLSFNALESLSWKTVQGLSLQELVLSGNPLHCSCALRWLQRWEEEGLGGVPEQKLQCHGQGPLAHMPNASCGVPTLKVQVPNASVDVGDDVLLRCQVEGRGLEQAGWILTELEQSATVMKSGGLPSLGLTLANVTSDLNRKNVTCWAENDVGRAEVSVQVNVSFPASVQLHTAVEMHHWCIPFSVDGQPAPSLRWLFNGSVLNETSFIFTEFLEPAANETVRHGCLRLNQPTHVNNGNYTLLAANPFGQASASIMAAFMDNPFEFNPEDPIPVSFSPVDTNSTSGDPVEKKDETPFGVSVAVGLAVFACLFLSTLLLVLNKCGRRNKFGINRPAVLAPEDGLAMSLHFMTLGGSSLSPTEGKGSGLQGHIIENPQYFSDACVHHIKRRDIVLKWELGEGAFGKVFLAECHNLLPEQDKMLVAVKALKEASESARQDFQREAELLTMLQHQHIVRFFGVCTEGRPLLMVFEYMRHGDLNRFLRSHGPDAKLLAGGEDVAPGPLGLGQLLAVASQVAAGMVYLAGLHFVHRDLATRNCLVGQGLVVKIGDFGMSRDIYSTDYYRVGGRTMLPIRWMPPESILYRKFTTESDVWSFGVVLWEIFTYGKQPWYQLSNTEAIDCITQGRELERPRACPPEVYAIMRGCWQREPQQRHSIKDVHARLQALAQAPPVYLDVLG
# Sequence of human SRC Proto-Oncogene, Non-receptor Tyrosine Kinase (SRC), SRC (gene 6714) (P12931 whole entry, looked up): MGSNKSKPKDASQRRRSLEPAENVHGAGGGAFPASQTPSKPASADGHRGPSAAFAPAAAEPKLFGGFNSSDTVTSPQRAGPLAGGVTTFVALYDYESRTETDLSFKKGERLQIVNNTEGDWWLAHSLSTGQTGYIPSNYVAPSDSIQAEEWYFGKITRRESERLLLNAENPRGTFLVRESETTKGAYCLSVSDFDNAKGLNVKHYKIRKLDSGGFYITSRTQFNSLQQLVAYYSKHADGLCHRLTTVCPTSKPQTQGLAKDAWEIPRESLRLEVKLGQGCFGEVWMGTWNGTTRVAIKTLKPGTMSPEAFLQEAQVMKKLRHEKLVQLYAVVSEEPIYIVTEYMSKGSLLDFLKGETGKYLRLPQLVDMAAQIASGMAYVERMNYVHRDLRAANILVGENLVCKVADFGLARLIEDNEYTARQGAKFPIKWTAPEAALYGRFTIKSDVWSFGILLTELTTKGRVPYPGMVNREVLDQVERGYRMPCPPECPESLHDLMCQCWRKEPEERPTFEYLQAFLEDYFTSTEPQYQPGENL
# Sequence of human Protein Tyrosine Phosphatase Non-receptor Type 6 (PTPN6), PTPN6 (gene 5777) (P29350 whole entry, looked up): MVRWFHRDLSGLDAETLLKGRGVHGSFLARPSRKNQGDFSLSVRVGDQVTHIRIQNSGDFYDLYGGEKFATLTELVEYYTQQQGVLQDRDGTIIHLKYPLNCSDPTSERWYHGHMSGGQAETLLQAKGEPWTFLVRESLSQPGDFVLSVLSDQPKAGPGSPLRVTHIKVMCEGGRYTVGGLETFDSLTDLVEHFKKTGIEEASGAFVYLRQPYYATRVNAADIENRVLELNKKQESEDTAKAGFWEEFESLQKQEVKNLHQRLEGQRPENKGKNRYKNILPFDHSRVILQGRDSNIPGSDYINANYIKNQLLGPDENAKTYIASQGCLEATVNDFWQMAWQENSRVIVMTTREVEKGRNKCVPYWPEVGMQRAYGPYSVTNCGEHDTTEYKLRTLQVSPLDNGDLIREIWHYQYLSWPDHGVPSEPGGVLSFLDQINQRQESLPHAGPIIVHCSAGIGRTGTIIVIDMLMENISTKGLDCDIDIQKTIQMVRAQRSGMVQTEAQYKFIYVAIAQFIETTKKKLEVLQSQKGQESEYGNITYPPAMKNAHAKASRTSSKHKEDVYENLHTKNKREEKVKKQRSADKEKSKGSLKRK
# Sequence of human Protein Tyrosine Phosphatase Receptor Type B (PTPRB), PTPRB (gene 5787) (P23467 whole entry, looked up): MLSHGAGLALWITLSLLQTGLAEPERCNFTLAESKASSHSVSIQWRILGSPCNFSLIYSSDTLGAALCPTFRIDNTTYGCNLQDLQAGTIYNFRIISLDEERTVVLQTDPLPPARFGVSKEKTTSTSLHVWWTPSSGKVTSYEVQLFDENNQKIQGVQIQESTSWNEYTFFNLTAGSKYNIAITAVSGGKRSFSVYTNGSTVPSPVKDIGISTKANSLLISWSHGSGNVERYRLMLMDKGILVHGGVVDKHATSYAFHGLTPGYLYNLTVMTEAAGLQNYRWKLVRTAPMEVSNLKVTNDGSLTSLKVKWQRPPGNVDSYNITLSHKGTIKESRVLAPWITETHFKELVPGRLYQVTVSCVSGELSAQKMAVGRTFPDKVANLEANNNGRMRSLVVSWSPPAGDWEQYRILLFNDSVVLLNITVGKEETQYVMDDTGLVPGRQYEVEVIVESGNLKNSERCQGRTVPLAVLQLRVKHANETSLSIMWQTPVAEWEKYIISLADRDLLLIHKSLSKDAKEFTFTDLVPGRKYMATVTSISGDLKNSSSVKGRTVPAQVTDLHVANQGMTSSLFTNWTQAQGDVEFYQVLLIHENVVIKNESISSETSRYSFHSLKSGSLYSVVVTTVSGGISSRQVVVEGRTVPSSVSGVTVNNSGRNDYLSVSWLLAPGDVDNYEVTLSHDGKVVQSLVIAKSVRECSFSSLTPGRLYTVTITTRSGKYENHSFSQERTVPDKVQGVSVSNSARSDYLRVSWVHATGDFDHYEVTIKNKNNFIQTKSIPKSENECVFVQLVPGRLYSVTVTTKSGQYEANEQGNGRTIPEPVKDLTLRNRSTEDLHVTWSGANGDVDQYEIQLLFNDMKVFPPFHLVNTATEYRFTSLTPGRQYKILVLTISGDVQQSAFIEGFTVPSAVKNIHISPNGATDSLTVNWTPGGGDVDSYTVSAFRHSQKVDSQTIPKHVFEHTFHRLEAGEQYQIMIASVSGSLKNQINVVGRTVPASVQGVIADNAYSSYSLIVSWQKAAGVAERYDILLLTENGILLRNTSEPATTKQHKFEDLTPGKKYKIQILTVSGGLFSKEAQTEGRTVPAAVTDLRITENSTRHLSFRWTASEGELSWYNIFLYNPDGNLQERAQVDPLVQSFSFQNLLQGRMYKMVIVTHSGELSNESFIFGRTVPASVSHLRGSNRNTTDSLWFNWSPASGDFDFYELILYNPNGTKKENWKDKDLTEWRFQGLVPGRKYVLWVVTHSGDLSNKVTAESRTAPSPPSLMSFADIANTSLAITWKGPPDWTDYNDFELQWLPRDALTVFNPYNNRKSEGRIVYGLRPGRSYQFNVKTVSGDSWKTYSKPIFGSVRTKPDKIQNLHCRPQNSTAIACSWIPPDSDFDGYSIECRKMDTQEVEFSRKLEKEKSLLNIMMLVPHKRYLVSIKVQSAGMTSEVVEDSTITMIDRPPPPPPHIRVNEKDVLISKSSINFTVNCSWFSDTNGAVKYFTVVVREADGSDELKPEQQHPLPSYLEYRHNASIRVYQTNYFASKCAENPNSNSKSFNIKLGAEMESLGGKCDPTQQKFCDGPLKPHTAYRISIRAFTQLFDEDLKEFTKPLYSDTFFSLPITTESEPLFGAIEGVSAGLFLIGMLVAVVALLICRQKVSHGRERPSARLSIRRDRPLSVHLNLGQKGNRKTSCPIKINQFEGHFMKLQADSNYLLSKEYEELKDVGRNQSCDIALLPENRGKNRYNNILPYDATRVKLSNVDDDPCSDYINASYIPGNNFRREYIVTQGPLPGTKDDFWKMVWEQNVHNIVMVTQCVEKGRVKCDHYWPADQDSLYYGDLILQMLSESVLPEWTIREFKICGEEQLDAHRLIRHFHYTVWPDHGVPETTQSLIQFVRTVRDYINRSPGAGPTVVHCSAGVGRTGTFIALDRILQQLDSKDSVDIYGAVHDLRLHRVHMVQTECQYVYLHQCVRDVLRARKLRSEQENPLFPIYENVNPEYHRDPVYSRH
# Sequence of human Sirtuin 2 (SIRT2), SIRT2 (gene 22933) (Q8IXJ6 whole entry, looked up): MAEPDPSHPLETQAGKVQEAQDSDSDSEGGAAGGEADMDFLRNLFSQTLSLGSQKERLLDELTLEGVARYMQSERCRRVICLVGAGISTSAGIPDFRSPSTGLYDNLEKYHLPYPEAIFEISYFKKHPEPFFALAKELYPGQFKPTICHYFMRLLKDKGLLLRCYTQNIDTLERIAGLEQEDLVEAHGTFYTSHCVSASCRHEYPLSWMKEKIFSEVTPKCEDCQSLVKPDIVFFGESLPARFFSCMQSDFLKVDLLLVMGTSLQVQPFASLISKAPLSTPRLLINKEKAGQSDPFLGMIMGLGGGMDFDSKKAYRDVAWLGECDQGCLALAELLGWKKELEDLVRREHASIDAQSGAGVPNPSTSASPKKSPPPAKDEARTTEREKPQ
structure (smiles),measurement,setting,value
CCCCCCCCCCCCOS(=O)(=O)O,AC50,[1],16.8 µM (active)
same,AC50,[2],25 µM (active)
same,AC50,[3],7.45 µM (active)
same,outcome,[4],inactive
same,AC50,[5],25 µM (active)
same,AC50,[6],25 µM (active)
same,outcome,[7],inactive
same,outcome,[8],inactive
same,outcome,[9],inactive
same,AC50,[10],26 µM (active)
OCC(CO)(CBr)CBr,outcome,[1],inactive
CCCCC(CC)C(=O)O (centres undefined),outcome,[2],inactive
Cc1[nH]nc2c1N=C(c1ccccc1Cl)c1cc([N+](=O)[O-])ccc1N2,AC50,[9],23.1 µM (active)
same,AC50,[10],17.9 µM (active)
